# From paper PMC11024108
# Tests used:
# Experiment in all cases: cross-link between two proteins; cross-linking mass spectrometry
# [1] = target: AP-2 complex subunit beta (UniProt Q9DBG3)
# [2] = target: Large ribosomal subunit protein mL53 (UniProt Q96EL3)
# Histone H2B type 1-L = Histone H2B type 1-L (UniProt Q99880)
# Histone H2B type 1-M = Histone H2B type 1-M (UniProt Q99879)
# [3] = target: Large ribosomal subunit protein uL1 (UniProt P62906)
# [4] = target: Large ribosomal subunit protein eL30 (UniProt P62888)
# [5] = target: Large ribosomal subunit protein eL24 (UniProt P83731)
# Actin, cytoplasmic 2 = Actin, cytoplasmic 2 (UniProt P63261)
# Epsin-1 = Epsin-1 (UniProt Q9Y6I3)
# [6] = target: Ubiquitin-like protein NEDD8 (UniProt Q15843)
# [7] = target: Actin-related protein 2/3 complex subunit 2 (UniProt Q9CVB6)
# Histone H2A type 1-J = Histone H2A type 1-J (UniProt Q99878)
# Beta-synuclein = Beta-synuclein (UniProt Q91ZZ3)
# [8] = target: Actin, alpha cardiac muscle 1 (UniProt P68033)
# Coronin-2B = target: T1, Coronin-2B (UniProt Q8BH44)
# T1 sequence: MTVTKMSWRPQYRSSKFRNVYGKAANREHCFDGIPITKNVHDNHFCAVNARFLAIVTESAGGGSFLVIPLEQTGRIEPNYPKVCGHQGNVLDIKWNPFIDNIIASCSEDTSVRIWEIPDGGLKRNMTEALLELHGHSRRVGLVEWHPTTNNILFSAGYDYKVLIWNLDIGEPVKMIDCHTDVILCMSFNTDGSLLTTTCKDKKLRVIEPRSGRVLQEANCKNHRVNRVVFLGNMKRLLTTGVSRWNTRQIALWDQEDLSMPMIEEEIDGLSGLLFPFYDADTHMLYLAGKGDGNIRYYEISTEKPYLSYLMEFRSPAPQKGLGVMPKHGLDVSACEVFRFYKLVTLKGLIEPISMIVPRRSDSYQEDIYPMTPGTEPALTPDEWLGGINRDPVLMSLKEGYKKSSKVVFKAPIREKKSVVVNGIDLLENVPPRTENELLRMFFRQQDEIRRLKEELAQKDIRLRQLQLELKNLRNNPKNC
# Myosin-10 = Myosin-10 (UniProt Q61879)
# [9] = target: T2, Phosphatase and actin regulator 1 (UniProt Q2M3X8)
# T2 sequence: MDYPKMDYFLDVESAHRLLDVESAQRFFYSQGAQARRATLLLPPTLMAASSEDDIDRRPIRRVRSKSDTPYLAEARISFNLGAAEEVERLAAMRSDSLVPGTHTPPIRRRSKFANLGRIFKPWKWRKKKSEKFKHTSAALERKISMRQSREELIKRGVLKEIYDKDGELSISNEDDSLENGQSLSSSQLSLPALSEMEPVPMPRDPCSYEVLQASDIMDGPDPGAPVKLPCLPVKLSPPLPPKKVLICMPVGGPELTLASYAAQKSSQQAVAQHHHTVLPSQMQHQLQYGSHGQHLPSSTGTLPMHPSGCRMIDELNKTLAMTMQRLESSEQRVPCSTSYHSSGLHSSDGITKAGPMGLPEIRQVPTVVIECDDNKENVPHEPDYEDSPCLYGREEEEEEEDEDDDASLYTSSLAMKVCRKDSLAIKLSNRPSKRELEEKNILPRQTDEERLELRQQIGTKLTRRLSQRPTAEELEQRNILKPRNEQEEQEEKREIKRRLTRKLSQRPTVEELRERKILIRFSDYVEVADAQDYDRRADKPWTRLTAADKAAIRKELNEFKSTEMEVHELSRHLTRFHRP
# Synaptopodin = target: T3, Synaptopodin (UniProt Q8CC35)
# T3 sequence: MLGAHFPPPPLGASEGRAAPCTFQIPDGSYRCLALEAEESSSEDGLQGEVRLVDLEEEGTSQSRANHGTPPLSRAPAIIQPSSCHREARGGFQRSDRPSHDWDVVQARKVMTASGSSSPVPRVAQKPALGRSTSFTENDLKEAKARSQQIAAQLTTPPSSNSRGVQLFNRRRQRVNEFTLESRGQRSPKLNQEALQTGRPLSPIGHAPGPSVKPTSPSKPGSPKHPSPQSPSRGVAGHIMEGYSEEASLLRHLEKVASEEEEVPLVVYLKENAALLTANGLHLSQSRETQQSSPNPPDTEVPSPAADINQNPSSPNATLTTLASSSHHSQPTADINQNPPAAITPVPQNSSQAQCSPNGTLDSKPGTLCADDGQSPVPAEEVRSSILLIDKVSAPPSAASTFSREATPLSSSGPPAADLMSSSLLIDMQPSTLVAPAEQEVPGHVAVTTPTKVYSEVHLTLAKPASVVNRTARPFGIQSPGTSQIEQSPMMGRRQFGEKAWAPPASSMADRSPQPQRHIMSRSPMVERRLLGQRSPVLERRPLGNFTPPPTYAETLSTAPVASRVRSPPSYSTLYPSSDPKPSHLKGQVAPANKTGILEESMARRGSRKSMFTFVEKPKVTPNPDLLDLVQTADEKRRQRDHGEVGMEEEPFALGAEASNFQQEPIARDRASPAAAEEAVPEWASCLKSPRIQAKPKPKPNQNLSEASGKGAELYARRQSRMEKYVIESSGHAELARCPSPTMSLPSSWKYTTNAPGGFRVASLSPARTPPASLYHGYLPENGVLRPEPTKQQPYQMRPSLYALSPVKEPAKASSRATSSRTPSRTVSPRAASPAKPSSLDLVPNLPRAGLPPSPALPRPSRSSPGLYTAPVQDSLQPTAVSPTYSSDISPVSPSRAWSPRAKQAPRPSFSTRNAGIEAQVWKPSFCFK
# Tropomodulin-2 = target: T4, Tropomodulin-2 (UniProt Q9JKK7)
# T4 sequence: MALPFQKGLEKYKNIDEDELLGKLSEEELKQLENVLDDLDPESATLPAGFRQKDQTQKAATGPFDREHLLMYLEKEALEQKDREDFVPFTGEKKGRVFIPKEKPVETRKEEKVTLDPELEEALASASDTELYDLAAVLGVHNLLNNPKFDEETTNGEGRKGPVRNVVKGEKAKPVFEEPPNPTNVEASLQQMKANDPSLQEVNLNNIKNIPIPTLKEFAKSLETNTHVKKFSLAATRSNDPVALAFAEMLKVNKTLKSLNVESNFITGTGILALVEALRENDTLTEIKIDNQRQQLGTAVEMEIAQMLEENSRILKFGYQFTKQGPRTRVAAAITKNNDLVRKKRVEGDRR
# Twinfilin-1 = Twinfilin-1 (UniProt Q91YR1)
# Twinfilin-2 = target: T5, Twinfilin-2 (UniProt Q9Z0P5)
# T5 sequence: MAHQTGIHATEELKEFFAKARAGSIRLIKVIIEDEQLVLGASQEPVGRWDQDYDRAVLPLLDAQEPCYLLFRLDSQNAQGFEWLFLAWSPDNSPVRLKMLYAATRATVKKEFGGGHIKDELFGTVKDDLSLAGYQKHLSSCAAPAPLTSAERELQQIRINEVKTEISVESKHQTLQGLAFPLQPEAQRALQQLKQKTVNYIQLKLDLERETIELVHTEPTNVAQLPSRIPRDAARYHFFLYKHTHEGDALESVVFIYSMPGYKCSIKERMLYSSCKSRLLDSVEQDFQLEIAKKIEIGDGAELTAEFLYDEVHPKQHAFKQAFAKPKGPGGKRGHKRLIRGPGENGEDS
# Unconventional myosin-Va = Unconventional myosin-Va (UniProt Q99104)
# Histone H1.2 = Histone H1.2 (UniProt P16403)
# [10] = target: Large ribosomal subunit protein eL20 (UniProt Q02543)
# [11] = target: T6, Serine/arginine-rich splicing factor 7 (UniProt Q16629)
# T6 sequence: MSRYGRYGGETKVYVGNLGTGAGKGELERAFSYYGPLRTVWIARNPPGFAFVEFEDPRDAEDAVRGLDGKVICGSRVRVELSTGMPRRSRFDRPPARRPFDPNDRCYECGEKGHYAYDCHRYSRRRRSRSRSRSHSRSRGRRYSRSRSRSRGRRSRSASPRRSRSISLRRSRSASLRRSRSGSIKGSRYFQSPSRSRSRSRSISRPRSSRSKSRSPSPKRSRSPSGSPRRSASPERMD
# [12] = target: Small ribosomal subunit protein eS8 (UniProt P62241)
# [13] = target: Dihydropyrimidinase-related protein 1 (UniProt P97427)
# [14] = target: Dihydropyrimidinase-related protein 3 (UniProt Q62188)
# [15] = target: Large ribosomal subunit protein eL24 (UniProt Q8BP67)
# [16] = target: Large ribosomal subunit protein bL17m (UniProt Q9NRX2)
# [17] = target: Actin-related protein 2/3 complex subunit 3 (UniProt Q9JM76)
# Histone H1.2, sequence (P16403 whole entry): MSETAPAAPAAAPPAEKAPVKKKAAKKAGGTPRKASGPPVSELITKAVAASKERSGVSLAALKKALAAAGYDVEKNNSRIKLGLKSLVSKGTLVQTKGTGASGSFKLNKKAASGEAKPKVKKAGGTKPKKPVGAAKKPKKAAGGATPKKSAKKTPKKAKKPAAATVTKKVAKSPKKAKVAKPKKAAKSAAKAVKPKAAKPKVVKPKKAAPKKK
# AP-2 complex subunit sigma, P62743, sequence (P62743 whole entry, one chain of several): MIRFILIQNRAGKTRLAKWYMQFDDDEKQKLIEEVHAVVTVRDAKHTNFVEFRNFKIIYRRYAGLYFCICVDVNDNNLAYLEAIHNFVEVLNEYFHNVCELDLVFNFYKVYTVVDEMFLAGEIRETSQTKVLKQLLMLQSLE
# AP-2 complex subunit beta, sequence (Q9DBG3 whole entry, one chain of several): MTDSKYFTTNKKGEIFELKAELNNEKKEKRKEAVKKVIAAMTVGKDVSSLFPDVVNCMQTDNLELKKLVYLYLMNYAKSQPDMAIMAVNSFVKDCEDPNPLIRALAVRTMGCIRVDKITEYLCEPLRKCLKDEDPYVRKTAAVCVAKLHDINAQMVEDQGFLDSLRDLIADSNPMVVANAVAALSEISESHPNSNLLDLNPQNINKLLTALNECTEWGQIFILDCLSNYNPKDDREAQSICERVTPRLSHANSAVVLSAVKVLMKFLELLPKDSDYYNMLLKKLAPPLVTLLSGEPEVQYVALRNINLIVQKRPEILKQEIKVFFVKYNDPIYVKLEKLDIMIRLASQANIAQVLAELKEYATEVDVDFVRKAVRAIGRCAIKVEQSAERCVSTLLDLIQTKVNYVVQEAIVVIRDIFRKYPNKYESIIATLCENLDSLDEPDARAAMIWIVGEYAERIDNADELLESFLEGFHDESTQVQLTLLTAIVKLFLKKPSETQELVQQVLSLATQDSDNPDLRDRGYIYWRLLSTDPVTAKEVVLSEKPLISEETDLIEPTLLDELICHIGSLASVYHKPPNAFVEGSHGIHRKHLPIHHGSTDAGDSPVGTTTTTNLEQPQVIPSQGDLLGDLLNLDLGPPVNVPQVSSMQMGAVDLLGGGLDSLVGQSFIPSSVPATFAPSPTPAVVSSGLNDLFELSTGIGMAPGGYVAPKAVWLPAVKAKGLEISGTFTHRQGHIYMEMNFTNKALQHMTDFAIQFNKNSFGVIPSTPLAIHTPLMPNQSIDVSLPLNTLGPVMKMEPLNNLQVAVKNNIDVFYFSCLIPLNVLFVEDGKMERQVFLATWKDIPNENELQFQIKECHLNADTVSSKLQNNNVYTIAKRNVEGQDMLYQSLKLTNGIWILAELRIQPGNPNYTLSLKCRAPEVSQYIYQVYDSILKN
substance,measurement,setting,value
"AP-2 complex subunit sigma, P62743",listed as a hit,[1],yes
"Large ribosomal subunit protein uL10m, Q7Z7H8",listed as a hit,[2],yes
"Histone H2B type 1-C/E/F/G/I, P62807",listed as a hit,Histone H2B type 1-L,yes
same,listed as a hit,Histone H2B type 1-M,yes
"Small ribosomal subunit protein eS1, P61247",listed as a hit,[3],yes
"Large ribosomal subunit protein eL43, P61513",listed as a hit,[4],yes
"Large ribosomal subunit protein uL3, P39023",listed as a hit,[5],yes
"Ubiquitin-ribosomal protein eS31 fusion protein, P62979",listed as a hit,"Actin, cytoplasmic 2",yes
same,listed as a hit,Epsin-1,yes
same,listed as a hit,[6],yes
"Actin-related protein 3B, Q641P0",listed as a hit,[7],yes
"Histone H2A type 1-C, Q93077",listed as a hit,Histone H2A type 1-J,yes
"Alpha-synuclein, O55042",listed as a hit,Beta-synuclein,yes
"Actin, cytoplasmic 1, P60710",listed as a hit,[8],yes
same,listed as a hit,Coronin-2B,yes
same,listed as a hit,Myosin-10,yes
same,listed as a hit,[9],yes
same,listed as a hit,Synaptopodin,yes
same,listed as a hit,Tropomodulin-2,yes
same,listed as a hit,Twinfilin-1,yes
same,listed as a hit,Twinfilin-2,yes
same,listed as a hit,Unconventional myosin-Va,yes
"Histone H4, P62805",listed as a hit,Histone H2B type 1-M,yes
"Histone H1.4, P10412",listed as a hit,Histone H1.2,yes
same,listed as a hit,[10],yes
same,listed as a hit,[11],yes
same,listed as a hit,[12],yes
"Histone H3.2, Q71DI3",listed as a hit,Histone H2B type 1-L,yes
same,listed as a hit,Histone H2B type 1-M,yes
"Dihydropyrimidinase-related protein 2, O08553",listed as a hit,[13],yes
same,listed as a hit,[14],yes
"Small ribosomal subunit protein eS6, P62754",listed as a hit,[15],yes
"Large ribosomal subunit protein bL32m, Q9BYC8",listed as a hit,[16],yes
"Actin-related protein 2, P61161",listed as a hit,[7],yes
same,listed as a hit,[17],yes
